The results in this text go back to PubChem BioAssay (NCATS).

The nature of assay [1]: S16 Schwann cell PMP22 intronic element beta-lactamase assay (AID 624044; calls by dose curve; also: nearly all actives have a fitted effect of over 15% in size). The settings on record: S16 rat Schwann cells, PMP22 element beta-lactamase FRET, 24 h; ratio activity, negative = inhibition: at 38.3 µM (top of the series). Put shortly: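 Beta-lactamase reporter under a PMP22 intronic regulatory element in stable S16 rat Schwann cells; 24 h compound exposure. 460 nm blue signal normalized between DMSO (0%) and potassium clavulanate, with 535 nm FRET tracking viability; curves classed by r2 and response.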

A further assay has as its system AA1029. The assay is described as follows: qHTS profiling for inhibitors of Plasmodium falciparum proliferation (AID 504749). Also: nearly all actives have a fitted effect of over 60% in size. The settings on record: P. falciparum in erythrocytes, SYBR Green DNA, 72 h; series mostly up to 28.7 µM. In outline:
(§1)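 SYBR Green fluorescence of parasite DNA, read after lysis and overnight dark incubation, measured growth over 72 h in erythrocyte culture at 0.3% parasitemia and 2.5% hematocrit. Data normalised to DMSO and 0.29 uM artemisinin, with plate-drift correction.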
Background: Quantitative high-throughput screening tests each substance at several concentrations.

Another assay has as its system AS120. Described as above. The settings on record: P. falciparum in erythrocytes, SYBR Green DNA, 72 h; series mostly up to 28.7 µM. In outline: as §1
The next assay has as its system CP203. The assay is described as above. The settings on record: P. falciparum in erythrocytes, SYBR Green DNA, 72 h; series mostly up to 28.7 µM. In outline:
as §1

The test system of another assay is CP217. The description is as above. The settings on record: P. falciparum in erythrocytes, SYBR Green DNA, 72 h; series mostly up to 28.7 µM. Put shortly:
as §1

Another assay has as its system CP268. The assay is described as above. The settings on record: P. falciparum in erythrocytes, SYBR Green DNA, 72 h; series mostly up to 28.7 µM. In outline: as §1
The test system of another assay is CP305. The description is as above. The settings on record: P. falciparum in erythrocytes, SYBR Green DNA, 72 h; series mostly up to 28.7 µM. In outline:
as §1

For a further assay, the system named is PC49. Described as above. The settings on record: P. falciparum in erythrocytes, SYBR Green DNA, 72 h; series mostly up to 28.7 µM. Put shortly:
as §1

Another assay concerns TAB109. Described as above. The settings on record: P. falciparum in erythrocytes, SYBR Green DNA, 72 h; series mostly up to 28.7 µM. In outline: as §1
A further assay concerns ATS189. The description is as above. The settings on record: P. falciparum in erythrocytes, SYBR Green DNA, 72 h; series mostly up to 28.7 µM. In outline: as §1
In another assay the test system is C2A. The assay is described as above. The settings on record: P. falciparum in erythrocytes, SYBR Green DNA, 72 h; series mostly up to 28.7 µM. In outline:
as §1

The next assay relates to CP194. The description is as above. The settings on record: P. falciparum in erythrocytes, SYBR Green DNA, 72 h; series mostly up to 28.7 µM. Put shortly: as §1
The test system of a further assay is CP201. The description is as above. The settings on record: P. falciparum in erythrocytes, SYBR Green DNA, 72 h; series mostly up to 28.7 µM. In outline:
as §1

Another assay concerns CP237. The description is as above. The settings on record: P. falciparum in erythrocytes, SYBR Green DNA, 72 h; series mostly up to 28.7 µM. In outline:
as §1

Another assay has as its system CP250. Described as above. The settings on record: P. falciparum in erythrocytes, SYBR Green DNA, 72 h; series mostly up to 28.7 µM. Put shortly:
as §1

The next assay deals with CP256. The assay is described as above. The settings on record: P. falciparum in erythrocytes, SYBR Green DNA, 72 h; series mostly up to 28.7 µM. In outline:
as §1

A further assay has as its system CP297. Described as above. The settings on record: P. falciparum in erythrocytes, SYBR Green DNA, 72 h; series mostly up to 28.7 µM. Put shortly:
as §1

In the next assay the test system is CP325. Described as above. The settings on record: P. falciparum in erythrocytes, SYBR Green DNA, 72 h; series mostly up to 28.7 µM. In outline: as §1
The test system of the next assay is HB3. Described as above. The settings on record: P. falciparum in erythrocytes, SYBR Green DNA, 72 h; series mostly up to 28.7 µM. Put shortly:
as §1

In the next assay the test system is PC15. Described as above. The settings on record: P. falciparum in erythrocytes, SYBR Green DNA, 72 h; series mostly up to 28.7 µM. In outline:
as §1

Structures are written as SMILES. Inconclusive results are not listed. Values without a mark were called inactive. The source made the active and inactive calls. Unless noted, calls follow the shape of the dose curve; as a rule, active = well fitted inhibition curve with a large enough effect; inconclusive = small, poorly fitted or top-dose-only effect; inactive = flat fitted curve, though single readings scatter.
Potency is read from the fitted curve at half-maximal effect.

Regarding `C[N+]12CCCC[C@@H]1CCC(=C(c1cccs1)c1cccs1)C2` (stereo partly specified), the Potency result in [1] is “inactive”. Besides, the Potency with AA1029 is 8.91 µM (active); with AS120, 10 µM (active); in the assay on CP203, 16.9 µM (active); with CP217, 7.94 µM (active); in the assay on CP268, 15.1 µM (active); in the assay with CP305 it was 10.7 µM (active). For the same compound, the Potency in the assay with PC49 is 10 µM (active); in the assay on TAB109 it was 2.51 µM (active).
For the compound `C/C(=C(/CCO)SS/C(CCO)=C(\C)N(C=O)Cc1cnc(C)nc1N)N(C=O)Cc1cnc(C)nc1N`, the Potency entry (in [1]; in the assay with AA1029; with AS120; in the assay on ATS189; in the assay on C2A; in the assay with CP194) was “inactive” in each case. Further, the Potency result in the assay on CP201, in the assay with CP203, with CP217, in the assay with CP237, in the assay on CP250 and in the assay on CP256 was “inactive” in each case. In addition, the Potency entry with CP268, in the assay on CP297, in the assay with CP305, in the assay on CP325, in the assay with HB3 and in the assay with PC15 was “inactive” throughout. The Potency entry in the assay with PC49 was “inactive”.
In the case of `CC[C@@]1(O)CC2CN(CCc3c([nH]c4ccccc34)[C@](C(=O)OC)(c3cc4c(cc3OC)N(C)C3[C@@](O)(C(=O)OC)C(OC(C)=O)[C@]5(CC)C=CCN6CC[C@@]43C65)C2)C1` (stereo partly specified), the Potency in assay [1] is 0.562 µM (active); with AA1029, 3.16 µM (active); in the assay on AS120, 2.82 µM (active); in the assay with ATS189, 3.98 µM (active); with C2A, 2.82 µM (active); in the assay on CP194 it was 3.79 µM (active). In addition, the Potency with CP203 is 3.01 µM (active); in the assay with CP217, 3.55 µM (active); with CP237, 0.794 µM (active); in the assay on CP250, 3.55 µM (active); in the assay on CP256, 3.16 µM (active); with CP297, 2.39 µM (active). For the same compound, the Potency was 3.79 µM (active) in the assay with CP305 and 3.16 µM (active) in the assay with TAB109.
`COc1cc(/C=C2\CCC/C(=C\c3ccc(O)c(OC)c3)C2=O)ccc1O`: the Potency in [1] was 25.1 µM (active); with AA1029, 12.6 µM (active); in the assay with AS120, 8.91 µM (active); in the assay with CP217, 11.2 µM (active); in the assay with CP237, 14.1 µM (active); in the assay on CP250, 10 µM (active). In addition, the Potency was 13.5 µM (active) in the assay with CP297; 12.6 µM (active) with HB3; 12.6 µM (active) with PC15; 11.2 µM (active) with PC49; 12.6 µM (active) in the assay with TAB109.
`NC(CSSCC(N)C(=O)O)C(=O)O` (stereo unspecified): the Potency entry (in assay [1]; in the assay with AA1029; in the assay with AS120; with ATS189; in the assay with C2A; in the assay on CP194) was “inactive” each time. Moreover, the Potency result with CP201, with CP203, in the assay with CP217, in the assay on CP237, in the assay with CP250 and with CP256 was “inactive” each time. In addition, the Potency entry in the assay with CP268, with CP297, in the assay with CP305, with CP325, in the assay with HB3 and with PC15 was “inactive” in each case. The Potency result in the assay with PC49 and in the assay with TAB109 was “inactive” in each case.
As to `COc1ccc2cc1Oc1cc3c(cc1OC)CC[N+](C)(C)C3Cc1ccc(cc1)Oc1c(OC)c(OC)cc3c1C(C2)[N+](C)(C)CC3` (stereo unspecified), the Potency entry (in assay [1]; in the assay on AA1029; in the assay with AS120; in the assay with ATS189; in the assay with C2A; in the assay on CP194) was “inactive” each time. The Potency result with CP201, in the assay with CP203, in the assay on CP217, in the assay on CP237, in the assay on CP250 and in the assay with CP256 was “inactive” throughout. Further, the Potency result in the assay on CP268, in the assay on CP297, in the assay on CP305, in the assay on CP325, in the assay with HB3 and in the assay with PC15 was “inactive” each time. The Potency entry with PC49 and in the assay on TAB109 was “inactive” throughout.
With `CC(C)CCCC(C)C1CC(=O)C2=C3CCC4CC(O)CCC4(C)C3CCC21C` (stereo unspecified), the Potency result (in [1]; in the assay with AA1029; in the assay with AS120; with ATS189; in the assay with C2A; in the assay on CP194) was “inactive” each time. Also, the Potency entry in the assay with CP201, with CP203, in the assay on CP217, in the assay with CP250, in the assay on CP256 and in the assay on CP268 was “inactive” throughout. The Potency entry with CP297, with CP305, in the assay with CP325, in the assay with PC15, with PC49 and in the assay with TAB109 was “inactive” each time.
